In PubChem BioAssay AID624297 (National Center for Advancing Translational Sciences (NCATS), 2012) one finds Potency and re-replication activation data, which are given here for 96 compounds.

In all, about 340,000 compounds went through this assay and about 6,200 (1.8%) were called active. Entries that show only a call come without a potency. Inconclusive results (about 10%) are left out. Calls come from the whole dose curve; as a rule, active = well fitted activation curve with a large enough effect; inconclusive = small, poorly fitted or top-dose-only effect; inactive = no such curve, though single readings can be large or run the other way. For the sample, actives were picked, then their nearest neighbours and some compounds at random.
Potency is the fitted concentration of half-maximal effect.

The assay can be described thus: A quantitative high throughput screen for small molecules that induce DNA re-replication in SW480 colon adenocarcinoma cells. Note: nearly all actives have a fitted effect of over 55% in size. As to conditions: Hoechst DNA content imaging, 48 h; series mostly up to 46.1 µM. In a few lines: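 DNA re-replication was detected as more nuclei of elevated Hoechst intensity after 48 hr exposure to compound (23 nL pinned per well of 250 cells).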
As to `Cc1ccc(OCCCn2c(=O)oc3ccccc32)cc1`, the Potency entry was “inactive”.

On to `Cc1cn(COC/C=C/c2ccccc2)c(=O)[nH]c1=O`, for which the Potency result is “inactive”.

Consider `NC(=O)c1ncn([C@@H]2O[C@H](CN=C3NS(=O)(=O)c4ccccc43)[C@@H](O)[C@H]2O)n1`, for which the Potency result is “inactive”. On the same count and under the same terms, the result for `CC(C)(C)OC(=O)CNC(=O)c1[nH]cnc1C(=O)N[C@@H](CCCCN)C(=O)OC(C)(C)C` reads “inactive”; that for `O=C(CCN1CCCCC1)N=Nc1c(O)[nH]c2ccccc12`, 18.4 µM (active). Regarding `C=CCN(CC=C)S(=O)(=O)c1ccc(C(=O)Nc2nc3c(s2)CCc2ccccc2-3)cc1`, the Potency is 14.6 µM (active). Still for that read-out and setting: then `O=C(NNc1nc(N2CCCC2)nc(N2CCCC2)n1)c1ccccc1`, with “inactive”. The same measure, in the same setting: then `NS(=O)(=O)c1ccc(CCNC(=O)c2ccc(Cl)c(S(=O)(=O)N3CCCCCC3)c2)cc1`, with “inactive”; and `COc1cc2c(cc1OC)C1C(=O)c3cc(OS(C)(=O)=O)c(OC)cc3C1N(C)C2=O` (stereo unspecified), with 7.31 µM (active); and `O=C(Nc1ccc(C2CC2(Cl)Cl)cc1)c1cccc([N+](=O)[O-])c1` (stereo unspecified), with “inactive”. Take `Cc1ccc(NC(=O)c2csc3c2CCCC3)cc1`: the Potency result was “inactive”.

For the compound `COc1ccc(Nc2cc(C)nc(-n3nc(C)cc3C)n2)cc1`, the Potency was 7.31 µM (active). Same read-out and setting: the result for `Cc1ccc(COc2ccc(/C=N/NC(=O)CN3CCCCC3)cc2)cc1` reads “inactive”. For the compound `CCn1c(=S)[nH]c2cc(S(=O)(=O)N3CCOCC3)ccc21`, the Potency result is “inactive”. On the same count and under the same terms, then `CC(NC(=O)c1ccccc1)C(=O)Nc1ccccc1` (stereo unspecified), with “inactive”; and `Cc1c(CN2CCC(CO)(CCOc3ccccc3)CC2)[nH]c2ccc(Cl)cc12`, with 14.6 µM (active). As for `CCCCN(C(=O)c1cccc(N2C(=O)c3ccccc3C2=O)c1)c1c(N)n(CCCC)c(=O)[nH]c1=O`, the Potency entry was “inactive”. On the same count and under the same terms, then `O=C1c2ccccc2C(=O)N1Cc1cc(-c2ccccc2Cl)no1`, with “inactive”. Turning to `COc1ccc(CC(=O)N/N=C/c2cc([N+](=O)[O-])cc(Br)c2O)cc1`, the Potency result is “inactive”. Still for that read-out and setting: then `O=C1c2ccccc2C(=O)N1CCCCCCN1C(=O)c2ccccc2C1=O`, with “inactive”. `O=C(/C=C/c1ccc([N+](=O)[O-])o1)NNC(=O)c1ccc(F)cc1`: the Potency is 3.66 µM (active). `O=C(C(=O)N1CCc2ccccc2C1)c1c[nH]c2ccccc12`: the Potency is 4.11 µM (active).

Regarding `COc1cc2c(cc1CNC[C@H]1O[C@@H](n3cnc(C(N)=O)n3)[C@H](O)[C@@H]1O)OCO2`, the Potency result is “inactive”.

As for `CC(C(=O)NC1CCCC1)N(c1ccc(Oc2ccccc2)cc1)S(C)(=O)=O` (stereo unspecified), the Potency entry was “inactive”. Regarding `CC(C)(C)C1CCC(=NNC(=O)c2cc(-c3ccccc3)n[nH]2)CC1` (stereo unspecified), the Potency result is “inactive”.

As for `Cn1cnnc1SCc1nnc(-c2ccccc2Br)o1`, the Potency entry is “inactive”. On the same count and under the same terms, the result for `Cc1cccc(C(=O)NCC(=O)OCC(=O)N2CC3(C)CC2CC(C)(C)C3)c1` (stereo unspecified) reads “inactive”; that for `Cn1c(=O)[nH]c2c(c(C(=O)O)nn2C)c1=O`, “inactive”; that for `Cc1ccc(N2CCN(C3=NC(=O)/C(=C\c4cccs4)S3)CC2)cc1`, “inactive”.

Consider `COc1ccc([N+](=O)[O-])cc1NC(=O)COC(=O)/C=C/c1ccco1`, for which the Potency entry was “inactive”. For `Cc1cc(C)nc(N/N=C/c2c(C)oc3ccccc23)n1`, the Potency entry is “inactive”. As for `O=C1OCCN1C(=O)[C@H]1[C@H](c2ccc(F)cc2)C(c2ccccc2)=NN1c1ccc(Br)cc1`, the Potency is 9.2 µM (active). In the case of `O=C(NNC(=O)c1ccc(Cl)nc1)c1ccc(Br)cc1`, the Potency result is “inactive”.

`C[C@H]1CN([C@@H](C)CO)C(=O)Cc2cc(NS(C)(=O)=O)ccc2O[C@@H]1CN(C)CC1CC1`: the Potency result is “inactive”. For the compound `CC(=O)Nc1ccc(NC(=O)COc2ncnc3ccccc23)cc1`, the Potency entry is “inactive”. On to `O=C(COC(=O)c1cccnc1Cl)NC(=O)NC1CCCCC1`, for which the Potency entry was “inactive”. Turning to `O=C(Cn1cnc2ccccc2c1=O)NNC(=O)c1ccccc1F`, the Potency result was “inactive”. On the same count and under the same terms, then `Cc1ccccc1C1CC(c2cccs2)=NN1S(C)(=O)=O` (stereo unspecified), with “inactive”; and `N#CCc1c[nH]c2ccc([N+](=O)[O-])cc12`, with “inactive”. Take `COc1cccc(/C=N/NC(=O)c2[nH]nc3c2CCc2ccccc2-3)c1O`: the Potency is 3.26 µM (active). Consider `CS(=O)(=O)c1sc2nc(-c3ccccc3)cc(-c3ccccc3)c2c1N`, for which the Potency was 11.2 µM (active). Still for that read-out and setting: the result for `C=CC[C@@H](CC(=O)N[C@@H](CO)Cc1ccccc1)C(=O)NCCOC(=O)[C@@H](CC=C)CC(=O)OC(C)(C)C` reads “inactive”. As for `O=C1COc2ccc(C(=O)CSc3ccc(Br)cc3)cc2N1`, the Potency result is “inactive”. Still for that read-out and setting: the result for `CCc1nc(C)cn1S(=O)(=O)c1cc([N+](=O)[O-])ccc1Cl` reads 4.11 µM (active). The same measure, in the same setting: then `CC(C)Cn1cnc2c(SCc3ccc(Cl)cc3)nc(N)nc21`, with “inactive”. On to `COc1ccc(NC(=O)Nc2ccc3c(c2)C(=O)N([C@H](C)CO)C[C@H](C)[C@@H](CN(C)C(=O)Nc2ccc4c(c2)OCO4)O3)cc1`, for which the Potency entry is “inactive”. On the same count and under the same terms, the result for `CN(Cc1ccccc1)C(=O)COC(=O)/C=C/c1ccc2c(c1)OCO2` reads “inactive”; that for `O=C1c2cccc3c([N+](=O)[O-])ccc(c23)C(=O)N1CC1CCCO1` (stereo unspecified), 5.8 µM (active); that for `c1ccc(CNc2ncnc3[nH]ncc23)cc1`, “inactive”. Take `O=C(COC(=O)c1cccnc1Cl)Nc1ccc(S(=O)(=O)N2CCOCC2)cc1`: the Potency result was “inactive”. `CC[C@]12c3[nH]c4ccc(Cl)cc4c3CCN1C(=O)[C@@H](CC(=O)NCCN1CCOCC1)C[C@@H]2C(=O)N1CCN(C(=O)C2CC2)CC1`: the Potency result is “inactive”. Regarding `COc1ccc(-c2nc3cnccn3c2NC2CCCCC2)cc1-c1cccc(Cl)c1`, the Potency was 5.17 µM (active). In the case of `Cc1noc(C)c1S(=O)(=O)N(C)C[C@H]1Oc2ccc(NC(=O)C3CC3)cc2C(=O)N([C@H](C)CO)C[C@@H]1C`, the Potency result was “inactive”. Still for that read-out and setting: then `COc1ccc(CNC(=O)COC(=O)C(CCSC)N2C(=O)c3ccccc3C2=O)cc1` (stereo unspecified), with “inactive”; and `COc1ccccc1N(CC(=O)N/N=C(\C)c1ccccc1O)S(=O)(=O)c1ccc(C)cc1`, with 4.11 µM (active). `CC[C@]12c3[nH]c4ccc(OC)cc4c3CCN1C(=O)C(CC(=O)NCCN1CCOCC1)C[C@@H]2C(=O)N1CCN(C(=O)C2CC2)CC1` (stereo partly specified): the Potency result was “inactive”. Same read-out and setting: then `CC1=CC(=NNS(=O)(=O)c2ccc([N+](=O)[O-])cc2)CC(C)(C)C1`, with “inactive”; and `O=C(NCC1CCCCC1)NCC1CCCCC1`, with “inactive”. `O=C1CC[C@@H]2CC3(C[C@@H]4CCN1[C@H]24)Nc1cc([N+](=O)[O-])ccc1NC3=NC1CCCCC1` (stereo partly specified): the Potency result was “inactive”. The same measure, in the same setting: the result for `COc1ccc(CN2CCC(n3nccc3NC(=O)CCCc3ccccc3)CC2)cc1C` reads 18.4 µM (active); that for `COCC(=O)N=Nc1c(O)[nH]c2ccccc12`, “inactive”; that for `O=C1c2ccccc2C(=O)N1CCC#Cc1ccc2cc(C3(O)CCCCC3)oc(=O)c2c1`, “inactive”. On the same count and under the same terms, then `O=C(COC(=O)c1ccc([N+](=O)[O-])o1)NC12CC3CC(CC(C3)C1)C2`, with “inactive”. For the compound `COc1ccc(-c2ccc(Nc3ccc(S(=O)(=O)N4CCCC4)cc3)nn2)cc1OC`, the Potency result was “inactive”. Take `COc1ccccc1N(CC(=O)Nc1ccc(C)cc1Cl)S(=O)(=O)c1cccs1`: the Potency entry is “inactive”.

For `O=C(CN1C(=O)NC(Cc2c[nH]c3ccccc23)C1=O)Nc1ccccc1C(F)(F)F` (stereo unspecified), the Potency result was “inactive”. On the same count and under the same terms, then `CCOC(=O)C1CCCN(C(=O)c2ccc(C)c(S(=O)(=O)N3CCCCC3)c2)C1` (stereo unspecified), with “inactive”. For `COc1ccc(C(=O)Nc2cc(S(=O)(=O)N3CCCC3)ccc2Cl)cc1`, the Potency result is “inactive”. Take `CC(C)(C)n1cnnc1Sc1ccc([N+](=O)[O-])cn1`: the Potency is 18.4 µM (active). Turning to `O=C(/C=C/c1ccc(N2CCOCC2)cc1)c1ccccc1`, the Potency result is “inactive”. On to `C=CCN1C=C(C(=O)c2ccccc2)C(=O)CC1`, for which the Potency entry was “inactive”. In the case of `COc1ccc(CN2C(CC(=O)Nc3cccnc3)c3ccc(C(F)(F)F)cc3S2(=O)=O)cc1` (stereo unspecified), the re-replication activation was -6.2% [at 9.22 µM] (inactive). For `O=C(NCCC1CCCCN1S(=O)(=O)c1ccccc1)C(=O)NCC1CCCO1` (stereo unspecified), the Potency entry was “inactive”. On the same count and under the same terms, then `COc1ccccc1N(CC(=O)Nc1c(C)n(C)n(-c2ccccc2)c1=O)S(=O)(=O)c1ccccc1`, with “inactive”. For the compound `CC[C@]12c3[nH]c4cc(CCC(=O)N(C)C)ccc4c3CCN1C(=O)[C@@H](CC(=O)NCC13CC4CC(CC(C4)C1)C3)C[C@@H]2C(=O)N1CCN(C(=O)C2CC2)CC1`, the re-replication activation was -2.17% [at 9.22 µM] (inactive).

On to `COc1cccc2c1C(=O)c1c(O)c3c(c(O)c1C2=O)CC(O)(C(C)=NNC(=O)c1ccc(Cl)c(Cl)c1)CC3OC1CC(N)C(O)C(C)O1` (stereo unspecified), for which the Potency entry is “inactive”.

In the case of `COC(=O)[C@]1(CC(C)C)N[C@H](c2ccc(SC3CCCCC3)cc2)[C@@H]2C(=O)N(C)C(=O)[C@@H]21`, the Potency result was “inactive”. With `O=C(Cc1ccc(Br)cc1)N1CCN(c2ccccn2)CC1`, the Potency entry was “inactive”. Regarding `COc1ccc(NC(=O)/C(N=Nc2cccc(S(=O)(=O)Nc3ccc(SC(F)F)cc3)c2)=C(\C)O)cc1`, the Potency entry is “inactive”. With `O=C(NCC1(N2CCCCC2)CCCCC1)c1cccc(S(=O)(=O)Nc2ccccc2Cl)c1`, the Potency entry was “inactive”. For the compound `C=CCC[C@H](Cc1ccc(F)cc1)C(=O)OC[C@@H](NC(=O)[C@@H](CC=C)CC(=O)N[C@H](CO)Cc1ccccc1)C(C)(C)C`, the Potency result was “inactive”.

Take `Nc1ccc2c(c1)C(O)c1ccc(Cl)cc1-2` (stereo unspecified): the Potency entry is “inactive”. Consider `CC(C)(C)c1ccc(C(=O)NCC(=O)OCN2C(=O)c3ccccc3C2=O)cc1`, for which the Potency entry is “inactive”. On to `COc1ccc(Cn2cc(CN3CCS(=O)(=O)N(Cc4ccc(-c5cccc(Cl)c5)cc4)C(C)C3=O)nn2)cc1` (stereo unspecified), for which the Potency result is “inactive”.

For the compound `Cc1cccc(C)c1NC(=O)C(Cl)C(=O)c1ccccc1` (stereo unspecified), the Potency is 16.4 µM (active). Same read-out and setting: the result for `Cc1cn([C@H]2CC(F)[C@@H](CO)O2)c(=O)[nH]c1=O` (stereo partly specified) reads “inactive”. In the case of `COc1cc(/C=N/NC(=O)CNC(=O)c2ccncc2)ccc1OC(C)=O`, the Potency entry was “inactive”.

As for `CCOC(=O)c1cnc2sccn2c1=O`, the Potency was 14.6 µM (active). `Cc1nnc(NC(=O)CSc2nccn2-c2cccc(C)c2C)s1`: the Potency was 8.2 µM (active). For the compound `O=C(O)C(=Cc1ccccc1[N+](=O)[O-])c1ccccc1`, the Potency entry is “inactive”. The same measure, in the same setting: then `Cc1cccn2c(=O)c3cc(C(=O)NC4CCCCC4)sc3nc12`, with “inactive”; and `c1ccc2c(c1)OC1OC2Oc2ccccc21`, with “inactive”; and `C[C@@H]1CN([C@@H](C)CO)C(=O)c2cc(NC(=O)C3CC3)ccc2O[C@H]1CN(C)C`, with “inactive”. Take `O=C1OC(Cc2ccccc2)C(c2ccccc2)C1=O` (stereo unspecified): the Potency entry was “inactive”. `O=C1NCC(c2ccccc2)(c2ccccc2)C(=O)N1`: the Potency entry was “inactive”. As for `O=C(NN=Cc1ccc(N2CCOCC2)cc1)c1cc2ccccc2cc1O`, the Potency result was “inactive”.
